{
  "source": "PubChem BioAssay (NCATS)",
  "data": [
    {"test": "High-throughput drug toxicity screening in the BPDCN cell line Cal-1 (AID 1224825)", "details": "Cal-1 BPDCN cell viability, qHTS; at 45.8 µM (top of the series) unless noted", "source_text": "Blastic plasmacytoid dendritic cell neoplasm (BPDCN) is a rare, aggressive and largely incurable hematologic malignancy originating from plasmacytoid dendritic cells (pDCs). Although an initial response to chemotherapy is common, BPDCN prognosis is extremely poor and most patients relapse with drug-resistant disease leading to a median overall survival of ~1 year after diagnosis. To explore novel potential therapeutic strategies in BPDCN, we performed a high-throughput drug toxicity screening in BPDCN cell liens, using of a library of 1,912 small molecules, enriched for compounds that are either approved or in early stages of development for cancer therapy.\nA total of 500 exponentially growing Cal-1 cells were seeded per well in 5 uL of media (RPMI + Glutamine, without phenol red plus10% FBS and 1X Pen/Strep) into 1536-well solid white high base tissue culture treated Greiner One Bio Plates (789173-F), using a multidrop combi dispenser and a small sterile cassette. Compounds and controls totaling 23nL per well (negative control DMSO and positive control 9.2 uM Bortezomib-final) were immediately added to the plates using a 1536 head pin tool from Kalypsys. The plates were then covered with stainless steel gasket lids from Kalypsys and incubated for 48 hours at 37C under 95% relative humidity with 5% CO2. After 48 hours, the plates were removed and allowed to reach room temperature before 3 uL of Cell Titer Glo reagent (Promega) were added using an Aurora Flying Reagent Dispenser Bioraptor. The plates were then spun at 1000 rpms to remove bubbles and incubated for 15 minutes at room temperature before reading on a ViewLux using a luminescent filter with a 10 second exposure. The relative luciferase units were used to calculated percent activity using DMSO as 100% and Bortezomib as 0%.", "values": [
      {"smiles": "Cn1cnc2c(F)c(Nc3ccc(Br)cc3F)c(C(=O)NOCCO)cc21", "viability (% of control)": "56.4%"},
      {"smiles": "CC(=O)OCC(=O)[C@@]1(O)CC[C@H]2[C@@H]3CCC4=CC(=O)CC[C@]4(C)[C@@H]3C(=O)C[C@@]21C", "viability (% of control)": "111%"},
      {"smiles": "C=C(C)[C@@H]1CC[C@]2(C(=O)O)CC[C@]3(C)[C@H](CC[C@@H]4[C@@]5(C)CC[C@H](O)C(C)(C)[C@@H]5CC[C@]43C)[C@@H]12", "viability (% of control)": "85.4%"},
      {"smiles": "O=C(O)c1ccc(Nc2ncc3c(n2)-c2ccc(Cl)cc2C(c2c(F)cccc2F)=NC3)cc1", "viability (% of control)": "18.2%"},
      {"smiles": "c1cncc(CN2CCC(n3ncc4c(N5CCOCC5)nc(-c5ccc6[nH]ccc6c5)nc43)CC2)c1", "viability (% of control)": "9.02%"},
      {"smiles": "C[C@@]12C[C@@]3(O)O[C@@H](O1)[C@]1(COC(=O)c4ccccc4)[C@@H]3C[C@@]12O[C@@H]1O[C@H](CO)[C@@H](O)[C@H](O)[C@@H]1O", "viability (% of control)": "109%"},
      {"smiles": "COC(=O)[C@@H]1[C@H]2C[C@@H]3c4[nH]c5ccccc5c4CCN3C[C@@H]2CC[C@@H]1O", "viability (% of control)": "21.8%"},
      {"smiles": "COc1cccc2c1C(=O)c1c(O)c3c(c(O)c1C2=O)C[C@@](O)(C(=O)CO)C[C@H]3O[C@H]1C[C@H](N)[C@H](O)[C@H](C)O1", "viability (% of control)": "4.57%"},
      {"smiles": "CCOc1cc2ncc(C#N)c(Nc3ccc(OCc4ccccn4)c(Cl)c3)c2cc1NC(=O)C=CCN(C)C", "viability (% of control)": "13.3%"},
      {"smiles": "CC(=CC(=O)Nc1ccccc1C(=O)O)c1ccc2ccccc2c1", "viability (% of control)": "77.7%"},
      {"smiles": "CN[C@@H]1C[C@H]2O[C@@](C)([C@H]1OC)n1c3ccccc3c3c4c(c5c6ccccc6n2c5c31)C(=O)N[C@H]4O", "viability (% of control)": "4.51%"},
      {"smiles": "C[N+]1(C)[C@@H]2C[C@@H](OC(=O)C(O)(c3cccs3)c3cccs3)C[C@H]1[C@@H]1O[C@@H]12", "viability (% of control)": "97.5%"},
      {"smiles": "Oc1cc2c(cc1O)C1c3ccc(O)c(O)c3OCC1(O)C2", "note": "(stereo not given)", "viability (% of control)": "105%"},
      {"smiles": "CON=C(C(=O)N[C@@H]1C(=O)N2C(C(=O)O)=C(CSC(=O)c3ccco3)CS[C@H]12)c1csc(N)n1", "viability (% of control)": "8.07%"},
      {"smiles": "CCCCCN=C(N)NN=Cc1c[nH]c2ccc(OC)cc12", "viability (% of control)": "11.8%"},
      {"smiles": "O=C(CN1C(=O)C2(CCCC2)NC[C@H]1c1cc(F)cc(F)c1)Nc1ccc2c(c1)C[C@@]1(C2)C(=O)Nc2ncccc21", "viability (% of control)": "107%"},
      {"smiles": "COc1ccc2cc([S+]([O-])Cc3ncc(C)c(OC)c3C)nc2c1", "viability (% of control)": "107%"},
      {"smiles": "Cn1cc(CNCC2CCN(c3ncc(C(=O)NO)cn3)CC2)c2ccccc21", "viability (% of control)": "4.24%"},
      {"smiles": "CN(C)c1ccc2cc(C(=O)N[C@@H](CCCN=C(N)CCl)C(=O)NCc3ccccc3)ccc2c1", "viability (% of control)": "2.66%"},
      {"smiles": "CC(C)N1[N]C(=C2C=c3cc(O)ccc3=N2)c2c(N)ncnc21", "viability (% of control)": "2.77%"},
      {"smiles": "c1cc(N[C@@H]2CCNC2)nc(-c2cnc3ccc(-c4cn[nH]c4)cn23)c1", "viability (% of control)": "3.36%"},
      {"smiles": "O=C(C=CC#Cc1cccc(NS(=O)(=O)c2ccccc2)c1)NO", "viability (% of control)": "3.48%"},
      {"smiles": "C[C@](Cc1c[nH]c2ccccc12)(NC(=O)OC1C2CC3CC(C2)CC1C3)C(=O)NC[C@H](NC(=O)CCC(=O)O)c1ccccc1", "note": "(stereo not given in full)", "viability (% of control)": "4.7%"},
      {"smiles": "C[C@H]1[C@@H](OC(=O)CCC(=O)O)O[C@@H]2O[C@@]3(C)CC[C@@H]4[C@H](C)CC[C@@H]1[C@@]24OO3", "viability (% of control)": "5.3%"},
      {"smiles": "CC(=O)O[C@H]1C[C@@H]2CC[C@H]3[C@H]4C[C@H]([N+]5(C)CCCCC5)[C@@H](OC(C)=O)[C@@]4(C)CC[C@@H]3[C@@]2(C)C[C@H]1[N+]1(C)CCCCC1", "viability (% of control)": "120%"},
      {"smiles": "CN(CC(=O)N(Cc1ccc(C2CCCCC2)cc1)c1ccc(C(=O)O)c(O)c1)S(=O)(=O)c1c(F)c(F)c(F)c(F)c1F", "viability (% of control)": "3.33%"},
      {"smiles": "FC(F)(F)c1ccc(Nc2nc3ccc(Oc4ccnc(-c5ncc(C(F)(F)F)[nH]5)c4)cc3[nH]2)cc1", "viability (% of control)": "24.9%"},
      {"smiles": "CC(=O)NCC(=O)N1[C@H]2CC[C@H]1c1cc(Nc3ncc(C(F)(F)F)c(NC4CCC4)n3)ccc12", "viability (% of control)": "2.93%"},
      {"smiles": "C[C@H](NC(=O)Cc1cc(F)cc(F)c1)C(=O)N[C@H](C(=O)OC(C)(C)C)c1ccccc1", "viability (% of control)": "96.1%"},
      {"smiles": "CCCCCCCCCCCC(CC1OC(=O)C1CCCCCC)OC(=O)C(CC(C)C)NC=O", "note": "(stereo not given)", "viability (% of control)": "89.4%"},
      {"smiles": "C[C@@H](Cc1cc2c(c(C(N)=O)c1)N(CCCO)CC2)NCCOc1ccccc1OCC(F)(F)F", "viability (% of control)": "97.3%"},
      {"smiles": "FC(F)c1nc2ccccc2n1-c1nc(N2CCOCC2)nc(N2CCOCC2)n1", "viability (% of control)": "37.8%"},
      {"smiles": "O=C1c2cccc(O)c2C(=O)c2c(O)cc(CO)cc21", "viability (% of control)": "116%"},
      {"smiles": "Cc1ccc([N+](=O)[O-])cc1S(=O)(=O)N(C)N=Cc1cnc2ccc(Br)cn12", "viability (% of control)": "3.92%"},
      {"smiles": "C[C@@H](Oc1ccc2[nH]nc(C=Cc3cnn(CCO)c3)c2c1)c1c(Cl)cncc1Cl", "viability (% of control)": "6.51%"},
      {"smiles": "CC(C)OC(=O)[C@H](C)N[P@](=O)(OC[C@H]1O[C@@H](n2ccc(=O)[nH]c2=O)[C@](C)(F)[C@H]1O)Oc1ccccc1", "viability (% of control)": "88.9%"},
      {"smiles": "Cn1cc(C[C@@H](N)C(=O)O)c2ccccc21", "viability (% of control)": "126% [at 23.2 µM]"},
      {"smiles": "CCOc1cc2c(c(F)c1OCC)C(=N)N(CC(=O)c1cc(N3CCOCC3)c(OC)c(C(C)(C)C)c1)C2", "viability (% of control)": "2.82%"},
      {"smiles": "N#Cc1c(C2CCNCC2)cc(-c2c(O)cccc2OCC2CC2)nc1N", "viability (% of control)": "5.17%"},
      {"smiles": "COc1cc([C@@H]2c3cc4c(cc3[C@@H](O[C@@H]3O[C@@H]5CO[C@@H](c6cccs6)O[C@@H]5[C@H](O)[C@@H]3O)[C@H]3COC(=O)[C@H]23)OCO4)cc(OC)c1O", "viability (% of control)": "5.23%"}
    ]}
  ]
}
